# Where “and” joins values, the source holds several entries; their conditions need not be identical. Equal values may be shown once. Results filed as inconclusive are left out. Some of the results follow. Calls of active or inactive are those of the source. Unless noted, the call rests on the fitted dose curve; in most records, active means well fitted curve in the direction sought with a large enough effect; inconclusive means small, poorly fitted or top-dose-only effect, or another doubt; inactive means no such curve, though single readings can be large; an effect the other way counts as inactive or inconclusive.
# Key:
# [1] = target: Cytochrome P450 2C9 (Homo sapiens) (UniProt P11712); experiment: qHTS Assay for Inhibitors and Substrates of Cytochrome P450 2C9 (AID 883); further: nearly all actives have a fitted effect of over 60% in size; further: potency means the concentration at half of the fitted maximal effect; on activity change, negative = inhibition: on the % scale 0 is the no-effect control and ±100 the full control effect
# Method in brief: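 A luminogenic readout tracked human CYP2C9 (10nM) converting deoxyluciferin (100uM, at KM) in 25mM KPO4 during 60 min at 37C with regenerated NADPH. Values normalized to 57uM sulphaphenazole as complete inhibition.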
# [2] = target: Cytochrome P450 3A4 (Homo sapiens) (UniProt P08684); experiment: qHTS Assay for Inhibitors and Substrates of Cytochrome P450 3A4 (AID 884); further: potency means the concentration at half of the fitted maximal effect; nearly all actives have a fitted effect of over 50% in size
# Method in brief: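 Luminescent readout of luciferin produced by CYP3A4 (20 nM) dealkylation of Luciferin-PPXE, 25 uM (its KM). NADPH-driven reaction ran 60 min at RT after 10 min compound preincubation; data scaled to 57 uM ketoconazole as 100% inhibition.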
# [3] = target: Cytochrome P450 3A4 (Homo sapiens) (UniProt P08684); experiment: qHTS Assay for Activators of Cytochrome P450 3A4 (AID 885); further: nearly all actives have a fitted effect of over 65% in size
# Method in brief: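 Using 20nM recombinant human CYP3A4 in potassium phosphate (200mM), substrate Luciferin-PPXE at 25uM, luminescent luciferin detection followed a 60-min RT NADPH reaction; data scaled to 57 uM ketoconazole.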
# [4] = target: Cytochrome P450 2D6 (Homo sapiens) (UniProt P10635); experiment: qHTS Assay for Inhibitors and Substrates of Cytochrome P450 2D6 (AID 891); further: nearly all actives have a fitted effect of over 60% in size; further: potency means the concentration at half of the fitted maximal effect;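 on activity change, negative = inhibition: luciferin methyl ether substrate demethylated by CYP2D6 with NADPH regeneration; on the % scale 0 is the no-effect control and ±100 the full control effect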
# Method in brief: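 Luminescent read-out of luciferin formed by 5 nM human CYP2D6 demethylating 30 uM Luciferin-ME EGE (Km level) over 60 min at room temperature after NADPH regeneration addition. Data normalized to full inhibition by 1.43 uM quinidine.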
# [5] = qHTS profiling for inhibitors of Plasmodium falciparum (3D7) proliferation (AID 743322);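 further: infected erythrocytes exposed to compound for 72 h before lysis; 100% = DMSO vehicle wells and 0% = 0.29 µM artemisinin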; conditions: P. falciparum 3D7 proliferation; at 28.7 µM (top of the series) unless noted
# Method in brief: (§1)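 Parasite DNA was quantified by SYBR Green I fluorescence (ex 485, em 535 nm) after overnight lysis in saponin/Triton buffer at room temperature. Cultures at 0.3% parasitemia and 2.5% hematocrit were first exposed to compound for 72 h at 37 C; signals were normalised to artemisinin (0.29 uM) and vehicle wells.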
# [6] = qHTS profiling for inhibitors of Plasmodium falciparum (DD2) proliferation (AID 743323; call rule not given here); conditions: lower = more inhibition; at 28.7 µM (top of the series) unless noted
# Method in brief: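 Parasite proliferation measured via DNA-dye fluorescence, as uninfected erythrocytes lack DNA. Cultures at 0.3% parasitemia and 2.5% hematocrit incubated 72 h with compound; signal scaled between vehicle and 0.29 uM artemisinin wells.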
# [7] = qHTS profiling for inhibitors of Plasmodium falciparum (HB3) proliferation (AID 743324); conditions: Plasmodium falciparum HB3 blood-stage proliferation; at 28.7 µM (top of the series) unless noted;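 further: 100% = DMSO vehicle wells and 0% = artemisinin-treated control wells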
# Method in brief: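 SYBR Green fluorescence (485 ex/535 em) of lysed cultures, incubated overnight at room temperature in the dark, quantifies parasite DNA. Infected erythrocytes at 0.3% parasitemia and 2.5% hematocrit were exposed 72 h; values normalized to DMSO and 0.29 uM artemisinin controls.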
# [8] = qHTS Assay for Identifying Gametocytocidal Compounds (AID 743244); further: potency means the concentration at half of the fitted maximal effect; conditions: P. falciparum 3D7 stage III-V gametocytes, alamarBlue, 72 h; max response: stronger effect = lower value
# Method in brief: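 Stage III-V P. falciparum 3D7 gametocytes, 20,000 per well, were exposed to compounds for 72 h at 37C, 5% CO2. AlamarBlue was then added for 24 h and viability was read as fluorescence at Ex 525/Em 598 nm.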
# [9] = qHTS profiling of the MIPE4 collection as inhibitors of Plasmodium falciparum (3D7) proliferation (AID 743344; call rule not given here;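 further: scaled between DMSO vehicle wells and 0.29 µM artemisinin as full inhibition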); conditions: P. falciparum 3D7 in erythrocytes, SYBR Green DNA fluorescence, 72 h; at 5.51 µM (top of the series) unless noted
# Method in brief: as §1
# [10] = qHTS profiling of the MIPE4 collection as inhibitors of Plasmodium falciparum (DD2) proliferation (AID 743345; call rule not given here); conditions: P. falciparum Dd2 in erythrocytes, SYBR Green DNA, 72 h; at 5.51 µM (top of the series) unless noted
# Method in brief: as §1
# [11] = qHTS profiling of the MIPE4 collection as inhibitors of Plasmodium falciparum (DD2) proliferation (Rep 2) (AID 743346; call rule not given here); conditions: P. falciparum Dd2 in erythrocytes, SYBR Green DNA, 72 h; at 5.51 µM (top of the series) unless noted
# Method in brief: as §1
# [12] = qHTS profiling of the MIPE4 collection as inhibitors of Plasmodium falciparum (HB3) proliferation (AID 743347; call rule not given here;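 further: plate controls were DMSO vehicle wells for no effect and artemisinin wells for full effect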); conditions: P. falciparum HB3 in erythrocytes, SYBR Green DNA, 72 h; at 5.51 µM (top of the series) unless noted
# Method in brief: as §1
# [13] = target: DNA polymerase eta (Homo sapiens) (UniProt Q9Y253); experiment: qHTS for Inhibitors of Polymerase Eta: Confirmatory Assay for Cherry-picked Compounds (AID 720502); conditions: Pol eta primer extension, TAMRA/BHQ fluorescence, 10 min; further: potency means the concentration at half of the fitted maximal effect
# Method in brief: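 Human Pol eta at 10 nM was preincubated with compound for 15 min at room temperature. Reaction was started with TAMRA/BHQ-2-labelled primer-template substrate (50 nM final), with fluorescence read at 0 and 10 min (ex 525, em 598 nm).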
# [14] = target: Cytochrome P450 2C19 (Homo sapiens) (UniProt P33261); experiment: qHTS Assay for Inhibitors and Substrates of Cytochrome P450 2C19 (AID 899); further: potency means the concentration at half of the fitted maximal effect; nearly all actives have a fitted effect of over 60% in size
# Method in brief: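 NADPH-dependent conversion of Luciferin-H EGE (10uM, at KM) by 5nM enzyme in 50mM KPO4, 60 min at 37C following 10 min compound preincubation. Stopped with luciferin detection buffer; luminescence read after 20 min.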
# [15] = qHTS assay for small molecule agonists of the antioxidant response element (ARE) signaling pathway measured by Nrf2-dependant transcriptional activity (AID 720636; active means well fitted curve in the direction sought with a large enough effect in the repeat runs; an effect the other way counts as inactive or inconclusive;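 further: HepG2 cells with an ARE-driven luciferase reporter; % of control where 0% means no effect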)
# Method in brief: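 In HepG2 cells engineered with an Nrf2-responsive luciferase gene, ARE induction was quantified as luminescence after 16 hr compound treatment at 37 C.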
# [16] = qHTS assay for small molecule agonists of the antioxidant response element (ARE) signaling pathway measured by Nrf2-dependant transcriptional activity - cell viability counter screen (AID 720653; active means well fitted curve in the direction sought with a large enough effect in the repeat runs; an effect the other way counts as inactive or inconclusive; further: potency means the concentration at half of the fitted maximal effect); conditions: ARE-bla HepG2 viability, CellTiter-Glo ATP luminescence, 16 h; max response: stronger effect = lower value
# Method in brief: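 ARE-bla HepG2 cells (2,000/well) rested 5 hrs at 37C/5% CO2, then exposed to compounds in DMSO for 16 hrs. Viability was read in the same wells as intracellular ATP by luminescence, 30 min at room temperature after reagent addition.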
# Cytochrome P450 3A4 (Homo sapiens), sequence (P08684 whole entry, looked up): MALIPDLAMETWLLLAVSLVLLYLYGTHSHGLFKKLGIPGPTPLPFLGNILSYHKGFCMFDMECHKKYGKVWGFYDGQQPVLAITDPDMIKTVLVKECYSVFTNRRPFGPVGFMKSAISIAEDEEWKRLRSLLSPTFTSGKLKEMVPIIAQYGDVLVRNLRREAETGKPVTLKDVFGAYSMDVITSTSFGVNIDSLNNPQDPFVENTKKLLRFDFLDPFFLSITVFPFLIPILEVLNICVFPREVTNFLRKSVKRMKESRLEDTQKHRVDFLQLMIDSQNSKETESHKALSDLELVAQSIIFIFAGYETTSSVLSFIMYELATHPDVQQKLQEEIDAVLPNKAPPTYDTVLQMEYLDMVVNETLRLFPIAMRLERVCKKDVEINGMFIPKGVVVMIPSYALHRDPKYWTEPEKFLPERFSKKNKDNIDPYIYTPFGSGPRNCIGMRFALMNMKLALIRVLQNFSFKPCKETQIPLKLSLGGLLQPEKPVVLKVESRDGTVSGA
# Cytochrome P450 2C9 (Homo sapiens), sequence (P11712 whole entry, looked up): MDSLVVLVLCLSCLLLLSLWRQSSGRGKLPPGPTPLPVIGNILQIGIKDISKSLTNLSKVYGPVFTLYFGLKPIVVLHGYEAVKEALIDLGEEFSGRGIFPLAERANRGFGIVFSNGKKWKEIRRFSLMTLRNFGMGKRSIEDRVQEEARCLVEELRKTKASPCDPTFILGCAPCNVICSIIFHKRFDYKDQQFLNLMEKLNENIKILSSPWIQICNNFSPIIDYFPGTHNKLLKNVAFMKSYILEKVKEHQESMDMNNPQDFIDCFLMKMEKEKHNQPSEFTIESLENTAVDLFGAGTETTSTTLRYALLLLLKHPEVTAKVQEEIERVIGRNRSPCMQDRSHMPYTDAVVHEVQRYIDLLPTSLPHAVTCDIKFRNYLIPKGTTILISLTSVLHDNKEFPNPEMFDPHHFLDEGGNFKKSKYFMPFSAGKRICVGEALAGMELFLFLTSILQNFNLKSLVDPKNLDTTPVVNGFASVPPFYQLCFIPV
# Cytochrome P450 2D6 (Homo sapiens), sequence (P10635 whole entry, looked up): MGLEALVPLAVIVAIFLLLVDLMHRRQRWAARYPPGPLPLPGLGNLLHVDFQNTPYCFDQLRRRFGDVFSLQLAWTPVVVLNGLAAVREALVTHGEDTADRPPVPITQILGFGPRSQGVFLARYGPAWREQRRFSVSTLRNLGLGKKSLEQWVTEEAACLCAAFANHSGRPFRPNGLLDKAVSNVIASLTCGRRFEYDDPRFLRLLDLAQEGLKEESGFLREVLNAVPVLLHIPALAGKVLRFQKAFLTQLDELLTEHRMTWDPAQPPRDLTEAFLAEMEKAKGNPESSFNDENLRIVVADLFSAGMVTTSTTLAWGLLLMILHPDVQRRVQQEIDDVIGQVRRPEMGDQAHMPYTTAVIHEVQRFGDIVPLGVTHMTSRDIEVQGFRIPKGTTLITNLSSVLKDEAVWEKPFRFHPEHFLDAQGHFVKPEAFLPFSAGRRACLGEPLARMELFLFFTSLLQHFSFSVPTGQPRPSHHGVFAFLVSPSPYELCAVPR
# DNA polymerase eta (Homo sapiens), sequence (Q9Y253 whole entry, looked up): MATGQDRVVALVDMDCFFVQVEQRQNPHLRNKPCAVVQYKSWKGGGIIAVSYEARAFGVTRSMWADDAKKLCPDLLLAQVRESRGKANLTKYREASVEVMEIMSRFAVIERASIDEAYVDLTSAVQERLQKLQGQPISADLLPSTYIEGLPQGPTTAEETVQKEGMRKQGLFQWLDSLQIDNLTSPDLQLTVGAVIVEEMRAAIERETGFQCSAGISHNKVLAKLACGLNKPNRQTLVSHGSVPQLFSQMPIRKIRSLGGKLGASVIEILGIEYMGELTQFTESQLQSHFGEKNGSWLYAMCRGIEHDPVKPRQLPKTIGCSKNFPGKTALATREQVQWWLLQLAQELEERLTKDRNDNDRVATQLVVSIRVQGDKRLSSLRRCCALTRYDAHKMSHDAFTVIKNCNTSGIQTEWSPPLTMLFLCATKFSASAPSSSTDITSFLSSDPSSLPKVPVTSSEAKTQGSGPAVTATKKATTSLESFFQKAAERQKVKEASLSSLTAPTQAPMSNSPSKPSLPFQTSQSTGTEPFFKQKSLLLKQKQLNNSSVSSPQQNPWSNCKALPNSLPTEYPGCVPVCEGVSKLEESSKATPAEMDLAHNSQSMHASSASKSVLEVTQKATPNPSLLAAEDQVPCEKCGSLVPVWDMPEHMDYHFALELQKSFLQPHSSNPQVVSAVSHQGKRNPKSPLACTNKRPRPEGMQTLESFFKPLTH
# Cytochrome P450 2C19 (Homo sapiens), sequence (P33261 whole entry, looked up): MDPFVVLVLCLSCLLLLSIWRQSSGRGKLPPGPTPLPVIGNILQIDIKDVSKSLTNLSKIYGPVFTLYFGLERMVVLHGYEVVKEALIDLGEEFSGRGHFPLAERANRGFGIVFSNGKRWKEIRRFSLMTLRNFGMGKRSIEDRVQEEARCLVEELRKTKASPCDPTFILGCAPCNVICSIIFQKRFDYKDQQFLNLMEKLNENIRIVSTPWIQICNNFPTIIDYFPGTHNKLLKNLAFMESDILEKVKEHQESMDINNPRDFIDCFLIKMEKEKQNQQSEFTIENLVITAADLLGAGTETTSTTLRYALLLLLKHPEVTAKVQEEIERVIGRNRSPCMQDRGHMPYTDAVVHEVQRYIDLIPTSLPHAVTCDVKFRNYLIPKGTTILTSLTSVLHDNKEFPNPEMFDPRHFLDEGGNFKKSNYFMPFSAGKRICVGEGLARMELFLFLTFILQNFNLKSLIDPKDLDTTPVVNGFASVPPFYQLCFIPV
smiles,measurement,setting,value
COC(=O)C1C(c2ccccc2)C2C(=O)c3c(OC)cc(OC)cc3O[C@@]12c1ccc(OC)cc1 (stereo not given in full),"activity change, negative = inhibition",[1],-4.65% [at 11.4 µM] (inactive)
same,Potency,[2],3980 nM (active)
same,"activity change, positive = activation",[3],-68.8% [at 11.4 µM] (inactive)
same,"activity change, negative = inhibition",[4],-16.4% [at 11.4 µM] (inactive)
O=C1C(=O)c2ccccc2C(O)=C1C1CCC2(CC1)OOC1(O2)C2CC3CC(C2)CC1C3 (stereo not given),remaining parasite growth % (stronger effect = lower value),[5],0.339%
same,"activity, percent of control",[6],-0.0523%
same,"remaining proliferation (% of control), lower = more inhibition",[7],0.423%
C=Cc1c(C)c2cc3nc(cc4[nH]c(cc5nc(cc1[nH]2)C(C)=C5CCC(=O)OC)c(CCC(=O)O)c4C)[C@@]1(C)C3=CC=C(C(=O)OC)[C@H]1C(=O)OC,Potency,[8],894 nM (active)
C[C@@H]1[C@@H](CC(C[C@H]2O[C@@H]3O[C@]4(C)CC[C@@H]5[C@H](C)CC[C@@H]([C@H]2C)[C@@]35OO4)C(=O)NCc2ccc(F)cc2)O[C@@H]2O[C@]3(C)CC[C@H]4[C@H](C)CC[C@@H]1[C@@]24OO3 (stereo not given in full),remaining parasite growth % (stronger effect = lower value),[5],-0.677%
same,"activity, percent of control",[6],0.0214%
same,"remaining proliferation (% of control), lower = more inhibition",[7],0.676%
CCCCN(CCCC)CCC(OC(=O)O[C@H]1CCC[C@]2(C1)OOC1(O2)C2CC3CC(C2)CC1C3)c1cc2c(Cl)cc(Cl)cc2c2cc(C(F)(F)F)ccc12 (stereo not given in full),remaining parasite growth % (stronger effect = lower value),[5],-0.262%
same,"activity, percent of control",[6],0.194%
same,"remaining proliferation (% of control), lower = more inhibition",[7],0.0614%
COC(=O)C[C@](O)(CCCC(C)(C)O)C(=O)O[C@@H]1C(OC)=CC23CCCN2CCc2cc4c(cc2[C@H]13)OCO4 (stereo not given in full),Potency,[8],83.3 nM (active)
CC[C@@]1([C@@H]2O[C@@H]([C@H]3O[C@@](O)(CO)[C@H](C)C[C@@H]3C)C[C@@H]2C)CC[C@H]([C@]2(C)CC[C@]3(C[C@H](O)[C@@H](C)[C@@H]([C@@H](C)[C@@H](OC)[C@H](C)C(=O)O)O3)O2)O1 (stereo in doubt),Potency,[8],891 nM (active) and 166 nM (active)
C[C@H]1[C@@H](OC(=O)CCC(=O)O)O[C@@H]2OC3(C)CC[C@H]4[C@H](C)CC[C@@H]1[C@@]24OO3,Potency,[8],66.2 nM (active)
CC(C)(N)CNC(=O)CC1CCC2(CC1)OOC1(O2)C2CC3CC(C2)CC1C3 (stereo not given),"parasite growth, % of DMSO control",[9],4.69% [at 28.5 µM]
same,"parasite growth remaining, % of DMSO control (lower = more inhibition)",[10],6.94% [at 28.5 µM]
same,"parasite growth, % of control (lower = inhibition)",[11],27.3% [at 28.5 µM]
same,"growth, % of control",[12],5.72% [at 28.5 µM]
O=C1NC(=O)N(c2ccc(F)cc2)C(=O)/C1=C/c1ccc2c(c1)CCCN2Cc1ccccc1,Potency,[13],84900 nM (active)
COCOc1ccc(Br)cc1C(=O)/C=C\c1ccc2c(c1)OCO2,Potency,[1],2000 nM (active)
same,Potency,[2],3160 nM (active)
same,"activity change, positive = activation",[3],-91.5% [at 11.4 µM] (inactive)
same,Potency,[4],3160 nM (active)
same,Potency,[14],63.1 nM (active)
CC/C(=C(\c1ccc(O)cc1)c1ccc(OCCN(C)C)cc1)c1ccccc1,Potency,[15],inactive
same,Potency,[16],25100 nM (active)
CC[C@@H](C(=O)[C@@H](C)[C@@H](O)[C@H](C)[C@@H]1O[C@@H]([C@@H](CC)C(=O)O)CC[C@@H]1C)[C@H]1O[C@]2(C=C[C@@H](O)[C@]3(CC[C@@](C)([C@H]4CC[C@](O)(CC)[C@H](C)O4)O3)O2)[C@H](C)C[C@@H]1C,Potency,[8],235 nM (active)
